Laboratory results as given in article PMC4552634, “A New Set of Chemical Starting Points with Plasmodium falciparum Transmission-Blocking Potential for Antimalarial Drug Discovery” (PLoS ONE, 2015).
About 3,200 (25%) of roughly 13,000 compounds showed an effect of 50% or more. The list shows a part of the results.

Test system: P. falciparum stage V gametocytes
Parameters: BacTiter-Glo ATP luminescence viability of purified stage V gametocytes in 384-well plates, per cent inhibition versus DMSO
Settings: 48 h, 5 µM; inhibitor

| Structure (SMILES) | % Inhibition [%] |
| --- | --- |
| COc1ccc(NC(=O)CCNc2ccnc(NCCc3ccc(F)cc3)n2)cc1 [TCMDC-134823] | 38.74 |
| CC(C)CCCC(C)(C)NC[C@@H](O)[C@H](Cc1ccccc1)NC(=O)c1cc(NC(C)C)cc(N2CCCCS2(=O)=O)c1F [TCMDC-135540] | 50.35 |
| COc1cc2nc(C)nc(Nc3ccc4c(ccn4Cc4ccccc4)c3)c2cc1OC [TCMDC-131924] | 19.01 |
| CN(C)CCCc1cc(NC(=O)Nc2cccc(Cl)c2Cl)ccc1I [TCMDC-139132] | -49.28 |
| O=C(NCCCN1CCN(c2cccc(Cl)c2)CC1)c1ccc(-c2nc3cc(Cl)c(Cl)cc3[nH]2)cc1 [TCMDC-140077] | 1.638 |
| COc1ccc(-c2csc3ncnc(Cl)c23)cc1 [TCMDC-123805] | 65.98 |
| Cc1cc(S(=O)(=O)N2CCCCC(c3ccc(C(F)(F)F)cc3)=N2)c(Cl)cc1Cl [TCMDC-134540] | -43.69 |
| COc1ccc(Br)cc1/C=C/C(=O)Nc1ccc2c(c1)CCCN(C)C2 [TCMDC-133717] | 27.94 |
| O=C(Nc1cccc(C(F)(F)F)c1)c1cccc(S(=O)(=O)NCC2CCCN2CC2CCCCC2)c1 (stereo not drawn) [TCMDC-133687] | -58.72 |
| COc1ccc2c(c1)S(=O)(=O)N=C(N1CCCC1c1ccc(Cl)c(Cl)c1)N2C (stereo not drawn) [TCMDC-134209] | 3.235 |
| CCOC(=O)CN(c1ccc(Br)cc1OCCOc1cc(Br)ccc1N(CC(=O)OCC)C(C)C(=O)OCC)C(C)C(=O)OCC (stereo not drawn) [TCMDC-132003] | 102 |
| O=c1cc(NCCCNCc2cc(Cl)c(Cl)cc2Cl)[nH]c2ccccc12 [TCMDC-139631] | -58.3 |
| CC(=O)c1ccc(Nc2c(C(N)=O)cnc3cc(-c4c(C)noc4C)ccc23)cc1 [TCMDC-136058] | -8.163 |
| COc1ccc(OC)c(NC(=O)CSc2nc(-c3ccccc3Cl)ns2)c1 [TCMDC-124547] | 60.03 |
| O=c1cc(NCCCNCc2cc3c(Cl)cccc3s2)[nH]c2ccccc12 [TCMDC-140333] | -87.93 |
| Cc1c(CC(=O)N(C)C2CCN(CCCCCNC(=O)/C=C/c3ccc(Cl)c(Cl)c3)CC2)sc2ccc(Cl)cc12 [TCMDC-139994] | -4.891 |
| CC[C@H]1CN(Cc2ccccc2Br)CC[C@H]1CCCc1ccnc2ccc(O)cc12 [TCMDC-140335] | -7.327 |
| Nc1c(-c2ccc(C(=O)NCCNCc3ccccc3)cc2)cnn1-c1ccc(C(F)(F)F)cc1 [TCMDC-136660] | 12.46 |
| CCc1ccc(NC(=O)c2ccc(CN3CCCN(Cc4cccc(C)c4)CC3)cc2)cc1 [TCMDC-136440] | -10.99 |
| CC(=O)Nc1nc(C(=O)Nc2cccc(-c3ccc4c(cnn4CC4CC4)c3)c2)cs1 [TCMDC-133147] | 49.64 |
| O=C(/C=C/c1ccc(Cl)c(Cl)c1)NCCCCCN1CCCN(C(=O)Nc2cc(Cl)nc(Cl)c2)CC1 [TCMDC-135888] | -3.146 |
| CC(C)CNCc1cccc(-c2cccc(CN(CCN(C)C)C(=O)NCCc3ccccc3)c2)c1 [TCMDC-140620] | 102.4 |
| CCN(CCCN1CCCCC1)c1cc(C)nc(Nc2cccc(C(F)(F)F)c2)n1 [TCMDC-132451] | 9.673 |

| Structure (SMILES) | % Inhibition [%] |
| --- | --- |
| Cc1cc(N[C@@H](CC(C)C)C(=O)NCCOc2ccccc2)nc(Nc2ccccc2)n1 [TCMDC-134741] | -17.47 |
| Cc1cccc(-c2nn(-c3ccccc3)c3[nH]c(=O)c(CNC4CCCC4)cc23)c1 [TCMDC-136663] | 9.349 |
| Cc1cc(N2CCCCC2)nc2ccc(NC(=O)c3cncc(Br)c3)cc12 [TCMDC-124421] | 17.06 |
| Oc1ccc2c(CNCCc3ccccc3)c(O)ccc2c1CNCCc1ccccc1 [TCMDC-137582] | -11.34 |
| COc1cccc(CNC(=O)[C@@H]2CN(C(=O)c3ccccc3)CCN2)c1 [TCMDC-141267] | -8.525 |
| c1ccc2c(CNc3nc(NCC4CCCCC4)nc4nc[nH]c34)cccc2c1 [TCMDC-131860] | -36.72 |
| O=C(O)C1CC(=O)N(c2ccc(Cl)cc2)C1 (stereo not drawn) [TCMDC-125862] | 2.166 |
| Nc1nc(N)c2c(ccc3c2ccn3CCCCO)n1 [TCMDC-137959] | 31.47 |
| Cc1noc(=O)c2ccc(NC(=O)C(O)(CSc3ccccc3)CC(C)C)cc12 (stereo not drawn) [TCMDC-135222] | 46.49 |
| COc1ccc2nccc(N3CCC(O)(CCNCc4ccc5c(n4)NC(=O)CO5)CC3)c2n1 [TCMDC-134564] | -10.39 |
| CC(=O)c1ccc2nc[nH]c(=O)c2c1 [TCMDC-138172] | 115.1 |
| CC(C)(C)c1ccc(CN2CCC(NC(=O)c3ccc(-c4ccccc4F)s3)CC2)cc1 [TCMDC-134349] | 3.235 |
| COc1cc(F)c2ncc(C#N)c(CCN3CCC(NCc4ccc5c(c4)OCCO5)CC3)c2c1 [TCMDC-135367] | 11.13 |
| N[C@@H](COc1cccc2c(-c3ccncc3)c(-c3cccc(NC(=O)Nc4ccccc4)c3)nn12)c1ccccc1 [TCMDC-135512] | 8.625 |
| O=C(Nc1ccc(-c2ccc(-c3nc4ccccc4[nH]3)cc2)cc1)Nc1ccc(Cl)c(Cl)c1 [TCMDC-133279] | -60.39 |
| CC(C)(C)c1ccc(S(=O)(=O)Nc2ccccc2N2CCOCC2)cc1 [TCMDC-124560] | 22.48 |
| COc1ccc2nccc(CCC3(O)CCC(NCc4cc5c(cc4F)SCC(=O)N5)CC3)c2c1 (stereo not drawn) [TCMDC-141917] | 62.44 |
| CN1CCN(Cc2ccc(-c3ccc4c(Nc5cc(O)c(F)cc5Cl)ccnc4c3)o2)CC1 [TCMDC-138486] | 4.683 |
| Cc1ccc(F)cc1-c1cc(N2CCCN(C(=O)c3ccc(Br)o3)CC2)ncn1 [TCMDC-125089] | 67.99 |
| CN1CC=C(c2csc3ccc(NC(=O)Nc4ccc(-c5ccncc5)c5ccccc45)cc23)CC1 [TCMDC-139225] | 89.24 |
| Cc1nnc2c(NC(=O)NC3CCCC3)cc3ccc(-c4cccc(CN(C)C)c4)cc3n12 [TCMDC-136731] | 62.95 |
| Cc1cc(=O)c(-c2ccc(OCc3ccc(Cl)cc3)cc2)c(C)[nH]1 [TCMDC-137399] | 24.98 |
